An excerpt weighted towards active compounds, which were near 4.2% of everything screened.
hcDAF-12 act – activates DAF-12 receptor from parasite H. contortus | AID 652067 | actives 1.4% (n = 370,000) | HEK293 hcDAF-12 lit1-tk-luc reporter, luminescence; 0% DMSO, 100% Δ7-dafachronic acid | activation, % at 6.8 µM;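 active = activation above the mean of all tested compounds plus 3 SD, cut at about 5.5% in these data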;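 also: 100% = response to 3 µM Δ7-dafachronic acid high control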
hgDAF12 agonist – agonists of H. glycines DAF-12 nuclear receptor; HEK293 GAL4-hgDAF12 UAS-luciferase reporter, agonist luminescence; normalized to butyrate control; activation, % at 6.8 µM; actives 1.8% (n = 370,000); AID 687014;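 active = activation above a cutoff set at the mean of all screened compounds plus 3 SD, cut at about 10% in these data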;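 also: 0% = DMSO wells and 100% = sodium butyrate wells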
esBAF inh – inhibitors of esBAF chromatin remodeling in mouse ES cells | Bmi1-luciferase knock-in reporter, 24 h; 100% = twice the neutral-well signal | reporter increase, % at 12.5 µM | actives 2% (n = 350,000) | AID 602393; in the data active = activation above about 40%;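 also: 0% = median of the plate's neutral control wells and 100% = double that signal; a rise in the Bmi1 reporter signal indicates esBAF inhibition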
ssDAF12 agonist – S. stercoralis DAF-12 activation, primary screen; HEK293 ssDAF-12/GRIP1 lit1-tk-luc reporter, luminescence; % of 3 µM dafachronic acid response; activation, % at 6.8 µM; actives 1% (n = 370,000); AID 652126;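 active = activation above the mean over all tested compounds plus 3 SD, cut at about 0.9% in these data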;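 also: 0% = DMSO-only wells and 100% = 3 µM delta7-dafachronic acid wells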
Wnt act – activators of Wnt/beta-catenin signaling | Wnt/beta-catenin reporter cell assay, activator, plate reader | activation, % at 9.35 µM | actives 1.2% (n = 300,000) | AID 743398; in the data active = activation above about 30%, passing the limit was not always enough;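 also: 0% = neutral control wells and 100% = positive control wells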
DAX1 StAR inh – blocks DAX1 repression of SF-1 activated StAR promoter | actives 1.1% (n = 370,000) | inhibition, % at 6.8 µM | AID 652010 | HEK293T StAR-luciferase reporter, SF-1/DAX-1 repression relief;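 active = inhibition above the mean over all tested compounds plus 3 SD, cut at about 3.6% in these data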;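 also: 0% = DAX-1 cells with DMSO and 100% = cells lacking DAX-1 with DMSO; higher inhibition means more luminescence from relief of DAX-1 repression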
esBAF Ring1 qPCR – esBAF inhibition confirmed by Ring1 de-repression; AID 743176; mouse ESC E14, Ring1 mRNA RT-qPCR fold change; fold change at 33 µM; shares compounds with esBAF inh; 550 tested, under 10 active;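 active = Ring1 gene expression raised more than 2-fold over untreated cells in both replicates at either tested dose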;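 also: Ring1 transcript normalised to actin housekeeping signal by TaqMan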
esBAF Fgf4 qPCR – esBAF inhibition confirmed by Fgf4 repression; shares compounds with esBAF inh; mouse ESC E14, Fgf4 mRNA qPCR fold change; stronger effect = lower value; Fgf4 expression fold change at 33 µM; actives 4% (n = 550); AID 743177;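 active = Fgf4 expression under 0.8 fold of control in both repeat measurements at one or both tested doses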;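 also: Fgf4 transcript normalised to actin in duplex TaqMan qPCR; cells exposed to compound for 24 h before lysis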
Bmi1 derepress – esBAF inhibition confirmed by Bmi1 de-repression. shares compounds with esBAF inh. AID 743180. mouse ESE14 ES cells, Bmi1 mRNA qPCR fold; stronger effect = higher value. fold change at 33 µM. 550 tested, under 10 active;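 active = Bmi1 expression fold change above 6 at either tested concentration, seen in replicate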
A549 tox SP – kills or reduces viability of A549 cells; 550 tested, under 10 active; shares compounds with esBAF inh; cell viability change % (negative = cytotoxic), % at 25 µM, hits read low; A549 cytotoxicity, plate reader; call rule not given here
HepG2 tox SP – kills or reduces viability of HepG2 cells | shares compounds with esBAF inh | HepG2 cytotoxicity, plate reader; stronger effect = lower value | activity change, negative = inhibition, % at 25 µM | actives 4% (n = 550) | AID 743189; in the data active = activity change below about -50%
HEK293 tox SP – HEK293 cell cytotoxicity at single point. shares compounds with esBAF inh. plate reader. activity change, negative = inhibition, % at 25 µM, hits read low. actives 3% (n = 550); in the data active = activity change below about -38%, passing the limit was not always enough
DAX1 conf – confirmation of human DAX1 (NR0B1) inhibitors; shares compounds with DAX1 StAR inh; HEK293T StAR-promoter luciferase reporter, SF-1/DAX-1 repression; inhibition, % at 6.8 µM; actives 87% (n = 2,400);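 active = inhibition above the average of every tested compound plus 3 SD, cut at about 3.8% in these data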;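 also: 0% = DAX-1 cells with DMSO and 100% = no DAX-1 control cells with DMSO; active compounds raise luminescence by relieving repression of the StAR reporter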
Target sequence (P51843 whole entry, looked up): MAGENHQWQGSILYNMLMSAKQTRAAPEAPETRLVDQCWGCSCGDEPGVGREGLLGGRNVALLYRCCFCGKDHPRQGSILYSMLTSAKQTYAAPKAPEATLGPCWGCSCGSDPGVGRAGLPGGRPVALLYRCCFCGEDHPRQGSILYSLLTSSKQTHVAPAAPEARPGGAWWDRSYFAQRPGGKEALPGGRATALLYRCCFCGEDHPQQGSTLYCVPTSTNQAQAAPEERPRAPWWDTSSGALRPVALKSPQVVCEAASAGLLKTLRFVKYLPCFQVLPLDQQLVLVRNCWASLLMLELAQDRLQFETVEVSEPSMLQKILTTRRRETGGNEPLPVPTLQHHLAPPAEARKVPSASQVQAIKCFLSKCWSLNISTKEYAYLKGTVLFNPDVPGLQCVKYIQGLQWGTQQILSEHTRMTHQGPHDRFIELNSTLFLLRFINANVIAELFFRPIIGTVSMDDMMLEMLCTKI
SF1 mutant ctr – nonselective inhibitor or artifact in SF-1 mutant DAX1 counter-screen; actives 78% (n = 2,400); HEK293 StAR-luciferase, SF-1 AF2 mutant, luminescence; shares compounds with DAX1 StAR inh; inhibition, % at 6.8 µM;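 active = inhibition above the mean of all tested compounds plus 3 SD, cut at about 3% in these data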;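 also: 0% = DAX-1 transfected cells with DMSO and 100% = cells without DAX-1 with DMSO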
LXRb hcDAF ctr – LXR-beta agonism as hcDAF-12 counter-screen; 3,400 tested, under 10 active; activation, % at 6.8 µM; HEK293 Gal4-LXR tk-luc reporter, luminescence, 24 h; normalized: DMSO 0%, positive control 100%; shares compounds with hcDAF-12 act;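 active = mean percent activation of the reporter above a cutoff set as the average over tested compounds plus their standard deviation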
hcDAF12 conf – confirmation of H. contortus DAF-12 agonists | activation, % at 6.8 µM | shares compounds with hcDAF-12 act | actives 61% (n = 3,400) | HEK293 hcDAF-12 lit1-tk-luc reporter, luminescence; % of Δ7-dafachronic acid response;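 active = mean activation across triplicate tests above the threshold derived from the earlier primary screen, cut at about 5.5% in these data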;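 also: 0% = DMSO only wells and 100% = 3 µM Δ7-dafachronic acid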
Numbers without * were called inactive; nt = no result shown.

SMILES	hcDAF-12 act	hgDAF12 agonist	esBAF inh	ssDAF12 agonist	Wnt act	DAX1 StAR inh	esBAF Ring1 qPCR	esBAF Fgf4 qPCR	Bmi1 derepress	A549 tox SP	HepG2 tox SP	HEK293 tox SP	DAX1 conf	SF1 mutant ctr	others
O=C(C[C@H]1C[C@H]2c3cc(NC(=O)Nc4ccccc4)ccc3O[C@H]2[C@@H](CO)O1)NCc1ccccn1	nt	nt	-4	nt	nt	nt	nt	nt	nt	nt	nt	nt	nt	nt
Cc1csc(N/N=C/c2ccccc2F)n1	7.2*	10	62*	1	11	1	1	0.94	1.6	-6	-57*	-2	nt	nt	LXRb hcDAF ctr=1;hcDAF12 conf=10*
COc1ccc(C(=O)NCCS(=O)(=O)NCCc2ccccc2)cc1	2	6	56*	0	-1	4.8*	1.3	1.2	1.4	-1	-12	-10	3.8*	2
Cc1cc(F)ccc1-c1cc(C(=O)Nc2ccc(F)cc2)[nH]n1	2	12*	71*	0	1	9.6*	1.2	0.89	1.7	-7	3	-7	11*	5.6*
Cc1ccc(NC(=O)c2cccc(OC(F)F)c2)c(OC(F)F)c1	0	1	4	-2	1	1	nt	nt	nt	nt	nt	nt	nt	nt
Cc1sc2c(c1C)CN(C(C)(C)C)CN2C(=O)c1ccccc1	6.8*	9	66*	1	nt	1	1.2	0.92	1.4	8	0	0	nt	nt	LXRb hcDAF ctr=0;hcDAF12 conf=6.4*
CC(C)c1ccc(NC(=O)c2ccc3snnc3c2)cc1	5	12*	72*	0	19	5.0*	1.2	0.94	1.8	-3	11	-5	3	1
Cc1cccc(N/C=C/c2onc(C)c2[N+](=O)[O-])c1	4	8	nt	1	nt	2	nt	nt	nt	nt	nt	nt	nt	nt
CC(=O)c1sc(Nc2ccc(Oc3ccccc3)cc2)nc1C	0	9	77*	0	6	9.2*	1.2	1	1.8	-12	-13	-38	3.9*	0
CC(NC(=O)C1CCCC1)c1ccccc1 (configuration not stated)	-3	-2	6	-2	0	0	nt	nt	nt	nt	nt	nt	nt	nt
O=C(O)COCc1nc2ccccc2s1	0	1	-10	-1	0	1	nt	nt	nt	nt	nt	nt	nt	nt
Cc1ccc(OCc2cc(C(=O)N(C)CCc3ccccn3)no2)cc1C	7.3*	9	87*	0	22	2	1	1	1.2	-6	-23	-12	nt	nt	LXRb hcDAF ctr=0;hcDAF12 conf=3

Assay outcomes (PubChem)
